High-throughput results: PubChem, National Center for Advancing Translational Sciences (NCATS)
Only some compounds are listed: those with a hit (about 11% of all), similar ones and a draw of the others.
NS1 inh: qHTS Assay for Inhibitors of Influenza NS1 Protein Function; actives 0.4% (n = 270,000); Potency, µM (highest dose often 46.1 µM); calls by dose curve; note: actives are rising curves; nearly all actives have a fitted effect of over 50% in size
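Recovery from NS1-induced slow growth read by OD600 in budding yeast switched to galactose assay medium (pH 6.0, -URA) at 1:100 dilution. Compound 23 nl per well; the matching strain lacking NS1 serves as control.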
Pf growth 96h: Primary qHTS for delayed death inhibitors of the malarial parasite plastid, 96 hour incubation | P. falciparum luciferase reporter growth, 96 h | Potency, µM (top dose mostly 28.7 µM), usual class: inhibitors | actives 6.9% (n = 320,000) | AID 504834, 2011
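Luminescence readout: decreased luciferase signal marks inhibited growth of reporter-expressing P. falciparum in infected red cells (2% hematocrit, 0.05% parasitemia final), exposed to compound two generations (96 h, 37 C, 5% CO2).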
HCV inhibitor: qHTS Assay for Inhibitors of Hepatitis C Virus (HCV). Huh7.5.1 HCVcc-Cre infection, luciferase reporter, 44 h. actives 3.4% (n = 340,000). Potency, µM (titrated, usually from 41.8 µM), hits mostly inhibitors. AID 651820, 2012
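After 44 h co-culture of compound, cells and HCVcc-Cre (~0.5 moi), substrate is added for 15 min at room temperature and luciferase measured over 15 sec. Cells were seeded at 1,000/well and pre-cultured 4 h.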
Pf growth 48h: Primary qHTS for delayed death inhibitors of the malarial parasite plastid, 48 hour incubation | P. falciparum luciferase growth in erythrocytes, 48 h | Potency, µM (series often up to 28.7 µM), actives largely listed as inhibitors | actives 5.9% (n = 310,000)
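In quantitative HTS format, infected erythrocytes bearing luciferase-reporter parasites were treated for a single generation at 37 C. Luminescence after adding detection reagent served as the growth measure.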
Vaccinia Venus: qHTS for Stage-Specific Inhibitors of Vaccinia Orthopoxvirus: Venus Reporter Primary qHTS; actives 0.46% (n = 330,000); Vaccinia virus Venus reporter expression, fluorescence; Potency, µM (titrated, usually from 36.5 µM), hits mostly inhibitors; calls by dose curve; tested in A549 cells; note: nearly all actives have a fitted effect of over 30% in size
VACV mCherry inh: qHTS for Stage-Specific Inhibitors of Vaccinia Orthopoxvirus: mCherry Reporter Primary qHTS; actives 0.63% (n = 310,000); Vaccinia virus mCherry reporter infection, fluorescence; Potency, µM (titrated, usually from 36.5 µM), usual class: inhibitors; calls by dose curve; tested in A549 cells; note: nearly all actives have a fitted effect of over 35% in size
Hits are given with their value; n = inactive; u = inconclusive; x = no result shown; ! = not confirmed by another sample. Unless noted, calls come from the whole dose curve; as a rule, active = well fitted inhibition curve with a large enough effect; inconclusive = small, poorly fitted or top-dose-only effect, or another doubt; inactive = no such curve, though single readings can be large or run the other way.

SMILES	NS1 inh	Pf growth 96h	HCV inhibitor	Pf growth 48h	Vaccinia Venus	VACV mCherry inh
O=C(c1ccc2c(c1)N(Cc1ccc(F)cc1)C(=O)c1ccccc1S2(=O)=O)N1CCC(Cc2ccccc2)CC1	x	x	x	x	n	n
CC(=O)c1ccc(NC(=O)Cn2nc(C)c([N+](=O)[O-])c2C)cc1	n	n	n	n	n	n
C/C(=C\c1ccccc1)C(=O)N1CCN(Cc2ccc3c(c2)OCO3)CC1	n	n	n	n	x	x
COc1ccc(CCNC(=O)CCCn2c(=O)c3cccn3c3cccnc32)c(OC)c1	n	10µM	u	u	x	x
CCC(=O)Nc1ccc(OCc2nnc3c4ccccc4c(C)nn23)cc1	n	n	n	u	n	n
Cc1cccc(N(C)S(=O)(=O)c2ccc(-c3cnc(C4CC4)o3)cc2)c1	n	14.7µM	u	n	x	x
C#CCN(C[C@@H]1[C@@H](OC(=O)NCC2CCCCC2)[C@@H](OC(=O)NCC2CCCCC2)Cn2c(=O)ccc(=O)n21)S(=O)(=O)c1ccc(C)cc1	x	x	x	x	7.9µM	u
COc1ccc(NC(=O)c2c(NC(=O)c3ccncc3)sc3c2CCC(C(C)(C)C)C3)cc1 (configuration not stated)	x	x	x	x	u	10µM
Cc1ccc(-c2cnc(C3CC3)o2)cc1S(=O)(=O)Nc1ccccc1	n	14.7µM	u	u	x	x
Cc1ccc(Nc2ccc3nonc3c2[N+](=O)[O-])cc1	x	n	n	n	x	x
CC(C)(C)c1ccc(OCCSc2nc(-c3cccs3)nc3cc(=O)[nH]n23)cc1	x	x	x	x	n	n
CCSc1nc2c(c(=O)[nH]c(=O)n2C)n1Cc1ccc(Cl)cc1	n	n	n	u	n	x
COc1cc(OC)cc(-c2cc3nc(C)c(CCC(=O)NC(C)CCc4ccco4)c(C)n3n2)c1 (configuration not stated)	n	n	u	9.28µM	x	x
COC(=O)c1ccc(/C=N/NC(=O)CC(=O)NC2CCCCC2)cc1	x	n	n	n	n	n
NCC1OC(n2cnc3c(=O)[nH]c(N)nc32)C(O)C1O (configuration not stated)	x	x	x	x	n	n
Brc1ccc(OCc2nc3ccccc3[nH]2)cc1	n	n	u	n	x	x
CCn1c(=O)n(CC)c2cc(N3CCCC3)c(NC(=O)c3ccc(C)cc3)cc21	n	u	u	n	x	x
O=C(OC1CCCCC1)c1ccc(NC(=O)c2ccco2)cc1	n	2.94µM	u	u	u	x
CCOC(=O)c1cc(C(C)=O)c(=O)[nH]c1C	x	n	n	n	x	x
Cc1ccc(C)c(N2CCN(c3ccc4cc(S(=O)(=O)N5CCCCC5)ccc4n3)CC2)c1	n	9.3µM	n	n	x	x
CC(C)NC(=O)COC(=O)CNC(=O)C1CCCCC1	x	x	x	x	n	n
N#C/C(=C\c1ccncc1)c1nc2ccccc2o1	n	n	n	n	n	n
S=C(NCCNCc1ccccc1)NC1CCCCC1	x	4.7µM	x	u	x	x
O=S(=O)(Nc1ccc(-c2csc(-c3ccccc3)n2)cc1)c1ccccc1	n	0.657µM	u	n	n	u
COCCn1nnnc1C(c1ccc(O)c(OC)c1)N1CCc2ccccc2C1 (configuration not stated)	n	n	n	n	n	x
SMILES	NS1 inh	Pf growth 96h	HCV inhibitor	Pf growth 48h	Vaccinia Venus	VACV mCherry inh
Cc1ccc(C(=O)NC2CCN(Cc3ccccc3)CC2)cc1S(=O)(=O)N1CCOCC1	x	u	u	n	n	n
COc1ccc(CCc2cc(OC)cc(=O)o2)cc1	n	1.85µM	n	n	n	n
O=C(CC(=O)NC1CCCCC1)N/N=C/c1ccc(Cl)cc1	n	4.65µM	n	n	n	x
CC1=C(C#N)C(c2ccccc2)C2=C(N1)c1ccccc1C2=O (configuration not stated)	n	15µM	u	u	n	n
CCOc1ccc(CNC(=O)CCCn2nc(CC)n3c(cc4occc43)c2=O)cc1	n	n	u	n	x	x
O=C(Nc1ccc(-c2nc3ccccc3[nH]2)cc1)c1ccc(N2C(=O)CCC2=O)cc1	n	n	n	n	n	n
O=c1cc(NCCCO)c2ccccc2o1	n	n	n	x	x	x
CN(C)c1ccc(C(=O)N(Cc2ccccc2)Cc2ccccc2)cc1	n	14.7µM	n	n	x	x
Cc1ccccc1C(N)c1ccncc1 (configuration not stated)	n	5.9µM	n	n	x	x
Nc1c(Cl)ncnc1N/N=C/c1ccccn1	n	2.94µM	u	2.08µM	u	2.24µM
COc1cc(OC)cc(C(=O)N[C@H](C(=O)NC23CC4CC(CC(C4)C2)C3)C(C)C)c1	n	x	n	10µM	x	x
Cc1ccc2c(C)c(C(=O)N(C)Cc3nccn3C)oc2c1C	n	n	n	n	x	x
CC(C)(C)c1nnc2sc(SCC(=O)c3ccc4c(c3)OCCO4)nn2c1=O	x	n	n	n	n	n
CC(C)(C)NC(=O)c1ccccc1-c1nc(-c2ccccc2Cl)no1	n	2.1µM	n	n	n	x
O=C(C1CCCCC1)N1CC(=O)N2CCc3ccccc3C2C1 (configuration not stated)	n	n	x	n	n	n
Cc1ccc(N(CC(=O)NCC2CCCO2)C(=O)CCC(=O)Nc2ccccn2)cc1 (configuration not stated)	x	0.586µM	n	n	n	n
COCCCNC(=S)NCCCNc1nc2cc3c(cc2cc1C#N)OCO3	n	u	n	u	n	n
